Screening results as filed in PubChem.
14-3-3 Bad PPI: inhibitors of 14-3-3 zeta/Bad binding, primary screen, biochemical, TR-FRET, bovine 14-3-3 zeta; 14-3-3 protein zeta/delta (Bos taurus), P63103; AID 781, 2007; inhibition, % at 21.7 µM; actives 0.71% (n = 220,000); TR-FRET 14-3-3zeta/Dy647-pBad peptide displacement, 1 h;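 active = inhibition above about 70%, limit read from the data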
Target sequence (P63103 whole entry, looked up): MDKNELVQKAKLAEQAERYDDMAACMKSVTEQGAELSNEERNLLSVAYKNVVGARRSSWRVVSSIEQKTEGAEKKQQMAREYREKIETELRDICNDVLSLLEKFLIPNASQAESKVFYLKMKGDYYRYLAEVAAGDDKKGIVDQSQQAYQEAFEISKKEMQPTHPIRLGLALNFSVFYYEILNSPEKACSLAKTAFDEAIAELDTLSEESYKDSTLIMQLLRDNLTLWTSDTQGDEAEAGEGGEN
L929 necroptosis: inhibitors of zVAD-triggered necroptosis, primary screen, L929 cells | viability rescue, % at 10 µM | actives 0.38% (n = 220,000) | L929 zVAD necroptosis rescue, ATP luminescence, 24 h; with zVAD 60 µM;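 active = activation, scaled between plate controls, above about 75%, limit read from the data; inactive = activation under that limit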
m-calpain inh: inhibitors of pig calpain II, primary screen, biochemical, fluorogenic peptide substrate, 1536-well; AID 1236, 2008; purified calpain II, 30 min; actives 0.37% (n = 220,000); inhibition, % at 16 µM;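 active = inhibition above about 50%, limit read from the data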
ROMK primary: ROMK potassium channel modulators, primary screen, cell-based, thallium flux, MLSMR library. Tet-inducible ROMK, thallium flux fluorescence; actives lie on both sides. B-score at 10 µM. actives 2% (n = 130,000);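 active = signal ratio slope over the read window, or its plate-corrected B-score, at least 3 SD from the plate mean, either direction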;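 also: B-score of the F/F0 ratio slope over 7 to 12 s after thallium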
Target sequence (P48048 whole entry, looked up): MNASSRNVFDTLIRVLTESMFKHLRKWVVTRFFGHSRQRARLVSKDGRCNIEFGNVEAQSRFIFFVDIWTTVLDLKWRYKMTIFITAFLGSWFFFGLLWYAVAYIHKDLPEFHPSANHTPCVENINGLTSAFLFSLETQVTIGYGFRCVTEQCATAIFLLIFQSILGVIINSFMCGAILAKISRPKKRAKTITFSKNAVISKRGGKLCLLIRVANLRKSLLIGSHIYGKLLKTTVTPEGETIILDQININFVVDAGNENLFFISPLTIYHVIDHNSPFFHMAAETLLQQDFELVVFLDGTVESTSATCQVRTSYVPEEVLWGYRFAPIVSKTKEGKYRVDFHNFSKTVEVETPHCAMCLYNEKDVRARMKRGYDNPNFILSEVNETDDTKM
TNF necrop inh: inhibitors of TNF-alpha triggered necroptosis, primary screen, cell-based, Jurkat FADD-/-, single concentration; actives 0.068% (n = 220,000); Jurkat FADD-/- TNF necroptosis rescue, ATP luminescence, 24 h; 0 = TNF only, 100 = no-TNF cells; activation (protection from cell death), % at 10 µM;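 active = activation, meaning protection from cell death, of at least 50% relative to plate controls; inactive = activation below 50%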;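 also: necroptosis triggered by 40 ng/mL TNF-alpha added together with compound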
Efa HMGR inh: inhibitors of E. faecalis class II HMGR, primary screen, biochemical, Enterococcus faecalis. purified E. faecalis HMGR, NADPH absorbance 340 nm kinetic. inhibition, % at 10 µM. actives 0.41% (n = 190,000). AID 1066, 2008;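 active = inhibition above a set limit, the median over all tested compounds plus 3 SD, cut at about 9.5% in these data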;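 also: enzyme runs in reverse so mevalonate oxidation gives rising NADPH absorbance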
Each line names hits and unclear results; the compound was inactive in the other large screens; [ ] = remark or other dose. Compounds with a hit are over-represented: about 3% of the library has one in this group of screens.

COc1cccc(NC(=O)c2ccc3snnc3c2)c1	Efa HMGR inh 17
O=C(CCc1nnc(CCCc2ccccc2)o1)NCCc1ccccc1	Efa HMGR inh 15
CC1CN(C(=O)CSc2nnc(-c3ccncc3)n2-c2ccccc2)CC(C)O1 (centres undefined)	none (no result: ROMK primary)
COc1cc2c(cc1NC(=S)NC(=O)/C=C/c1ccc(OC)c(OC)c1)oc1ccccc12	14-3-3 Bad PPI 81[fluorescence artefact?] (no result: ROMK primary)
CCOC(=O)c1c(C)[nH]c(C2=NNC(=NC3CC3)SC2)c1C	none
Cc1nc(=S)c2ccccc2[nH]1	Efa HMGR inh 15
O=C(Nc1ccc(OC(F)(F)F)cc1)C1CCCN(S(=O)(=O)c2cccnc2)C1 (centres undefined)	14-3-3 Bad PPI 82
O=C1C2C3C=CC(C4CC34)C2C(=O)N1/N=C/c1ccc(-c2ccc([N+](=O)[O-])cc2)o1 (centres undefined)	none
O=c1c2ccccc2sc2nc(C3CCCCC3)n(Cc3ccco3)c(=O)c12	14-3-3 Bad PPI 73 (no result: ROMK primary)
Cc1ccc(/C=C2\SC(=S)N(c3cccnc3)C2=O)o1	none (no result: ROMK primary, Efa HMGR inh)
CN1C(=S)N(c2cccnc2)C(=O)/C1=C\c1ccc(C(C)(C)C)cc1	none
COc1ccc(NC(=S)N(CCCN2CCOCC2)Cc2cn(C)c3ccccc23)cc1	m-calpain inh 54 (no result: L929 necroptosis)
Cc1cccc(C)c1N1CCN(C(=O)N2CCCCC2)CC1	Efa HMGR inh 14
Cc1ccc2cc(CN(Cc3nnnn3C3CCCCC3)CC3CCCO3)c(=O)[nH]c2c1 (centres undefined)	none (no result: ROMK primary)
O=C(Nc1sc2c(c1C(=O)c1ccc(Cl)cc1)CCCC2)c1cccnc1	14-3-3 Bad PPI 71 (no result: ROMK primary)
CCC(CC)C(=O)c1c[nH]c(C(=O)NCc2cccs2)c1	Efa HMGR inh 11
COc1cccc(OC)c1C(=O)N1CCN(Cc2ccc3c(c2)OCO3)CC1	14-3-3 Bad PPI 97[fluorescence artefact?]
CCN(CC)C(=O)C(=O)c1ccn(-c2c(C)csc2C(=O)OC)c1	none
CC(OC(=O)c1ccccc1Nc1ccc(SC(F)F)cc1)C(N)=O (centres undefined)	m-calpain inh 68
CC(C)N(C(=O)c1ccc2nc3c4ccccc4c4ccccc4c3nc2c1)C(C)C	none (no result: 14-3-3 Bad PPI, m-calpain inh, Efa HMGR inh)
COC(=O)c1ccccc1NC(=O)c1cnn2cccnc12	none
CCc1nnc(NS(=O)(=O)c2ccc(NC(=S)NC(=O)c3ccccc3)cc2)s1	none
O=C1OCCN/C1=C\C(=O)c1ccc(Cl)cc1	none (no result: ROMK primary, Efa HMGR inh)
COc1ccc(N2C3=C(CC4=C2CCCC4=O)C(=O)CCC3)cc1	none
Cc1nn2c(-c3ccccn3)ccnc2c1Cl	none
O=[N+]([O-])c1ccc(Nc2ccc(F)cc2)nc1	TNF necrop inh 73
Cc1ccc(-c2ccc([C@H]3[C@@H]4C=CCC[C@@]4(C)C(=O)N3Cc3ccccc3)c(F)c2)cc1	m-calpain inh 66 (no result: ROMK primary, Efa HMGR inh)
Nc1c(C(=O)c2ccccc2)sc2nsc(SCCN3CCCC3)c12	none (no result: ROMK primary, Efa HMGR inh)
COc1ccccc1-c1nnc(NC(=O)c2ccc(S(=O)(=O)N(C)Cc3ccccc3)cc2)o1	ROMK primary -3.4
Oc1ccc2ccccc2c1C=Nc1ccccc1-c1nc2ccccc2[nH]1	none
CC(Oc1ccc(Cl)cc1Cl)C(=O)NCCC1=CCCCC1 (centres undefined)	none
CCC(=O)NNC(=S)NC(=O)c1ccc(C)cc1	none
CCOC(=O)N1CCN(C(=O)c2ccc3c(SCC(=O)O)c4c(nc3c2)CCCC4)CC1	none (no result: ROMK primary)
CCOc1ccc(-n2c(C)c(C(C)=O)c3cc(OCC(N)=O)ccc32)cc1	none (no result: ROMK primary)
COC(CNC(=O)c1ccc2c(c1)ncn2-c1ccc(F)cc1F)OC	none
CC(C)CCCCCCNC(=S)Nc1ccc(S(=O)(=O)N2CCOCC2)cc1	none
COc1ccc(CCN2C(=O)C3C4CC(C5C(C(=O)O)=NOC45)C3C2=O)cc1OC (centres undefined)	none
COc1ccc(C(=O)NC(=O)COC(=O)c2ccc3ncsc3c2)cc1	14-3-3 Bad PPI 78
C1=CC2CC1CC2CN1CCN(c2ccccc2)CC1 (centres undefined)	14-3-3 Bad PPI 75 (no result: ROMK primary)
Cc1ccc(-n2c(C)nn(CC#N)c2=O)cc1	14-3-3 Bad PPI 87
O=C(/C=C/c1ccccc1)C1=C(O)C(=O)N(CCO)C1c1ccccc1[N+](=O)[O-] (centres undefined)	none (no result: ROMK primary)
Cc1ccc(C(=O)NC(=S)NNC(=O)COc2ccccc2C)cc1	ROMK primary 3
O=C(NN1CCCCC1)c1ccc(COc2ccc(Cl)cc2)cc1	none
CC(=O)C(=Cc1ccc(C(=O)O)cc1)C(C)=O	none
CCOc1ccc(C2OC34CCCCC3C(C#N)(C#N)C2(C#N)C(=N)O4)cc1OC (centres undefined)	none
O=C(CSc1nnnn1-c1ccc2c(c1)OCCO2)OC1CCCCC1	m-calpain inh 71 (no result: ROMK primary)
CCNc1nc(NC(C)C)nc(NC(C)(C)C)n1	Efa HMGR inh 13
Cc1nc(-c2ccc(S(=O)(=O)Nc3ccc(Br)cc3Cl)s2)cs1	m-calpain inh 63 (no result: Efa HMGR inh)
COc1ccc(-n2c(C)nc3sc4c(c3c2=O)CCC4)cc1	TNF necrop inh 93
C/C(CC(=O)NC1CCCC1)=N\NC(=O)C1CCCCC1	14-3-3 Bad PPI 97
CN(C)C(CNc1ncnc2sc3c(c12)CCCCC3)c1ccco1 (centres undefined)	none
COc1ccc2c(c1)c(=O)c(C(=O)c1ccccc1)cn2Cc1ccc(C)cc1	Efa HMGR inh 14 (no result: L929 necroptosis)
